Compound activity (PubChem)
Abs 340nm – absorbance at 340 nm | compound absorbance at 340 nm, fold over control | fold change at 10 µM | 65,000 tested, under 10 active;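 active = at 10 µM dose, initial 340 nm absorbance at least 2 fold that of control wells; inactive = change under 2 fold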;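 note: initial absorbance extrapolated from kinetic A340 decline of NADH oxidation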
Spn PMK inh – S. pneumoniae PMK inhibition. inhibition, % at 10 µM. purified PMK, PK/LDH-coupled NADH absorbance 340 nm. 65,000 tested, 0.49% active;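 active = top-ranked compounds by inhibition in the single 10 µM screen, taking a fixed number of the strongest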
NADH enzymes – inhibitors of enzymes used to reach an NAD/NADH endpoint; coupled PK/LDH NADH assays, four targets; IC50, µM (doses to about 10 µM); 65,000 tested, 0.02% active;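 active = single-dose screening hits from any of four coupled enzyme assays that gave an IC50 when retested across doses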;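 note: the DPM-DC format reads NADH fluorescence rather than 340 nm absorbance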
Fluor 339 460 – intrinsic fluorescence of library compounds, ex339/em460 – biochemical, MLSMR library, data from DPM-DC assay, artefact control, profiling panel | compound autofluorescence, ex339/em460 nm, NADH buffer; stronger effect = higher value; 1 = no-compound wells, NADH background | fluorescence fold increase at 10 µM | 65,000 tested, 5.5% active | AID 709;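 active = at 10 µM, mean starting fluorescence two-fold or more over control wells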;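 note: signal is the first read of a kinetic run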
Spn DPM-DC inh – inhibitors of Streptococcus pneumoniae diphosphomevalonate decarboxylase; purified DPM-DC, PK/LDH coupled NADH fluorescence; calls only at 10 µM; 65,000 tested, 0.49% active; AID 556;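 active = the 320 compounds with the highest percent inhibition in the single-dose primary screen, excluding strongly autofluorescent ones, cut at about 32% in these data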;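 note: kinetic rate of NADH fluorescence loss reporting ADP formed by the decarboxylase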
MK inhibit – inhibitors of Streptococcus pneumoniae mevalonate kinase; purified MK, PK/LDH-coupled NADH absorbance 340 nm; inhibition, % at 10 µM; 65,000 tested, 0.48% active;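 active = ranked among the strongest by inhibition in the single 10 µM screen, a fixed top-ranked set picked for dose follow-up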
Large screens that a line does not name were inactive; [ ] = dose if it differs, or a comment. Shown are actives, neighbours in structure and some others; about 6.8% of the full set was active somewhere.

O=c1c2ccccc2c(C=NCCO)c(O)n1-c1ccccc1	none
Cc1cc(Oc2ccccc2)nc(-c2ccccc2)n1	none
COc1ccc(-c2nc3c(=O)n(C)c(=O)[nH]c3n2CCc2ccccc2)cc1	Fluor 339 460 3.9 (not shown: Spn DPM-DC inh)
CCOC(=O)CSc1nc(N)c(C#N)c(CC(C)C)c1C#N	none
Nc1ccc(-c2nc3ccc(-c4nc5ccccc5o4)cc3[nH]2)cc1	Fluor 339 460 3.68 (not shown: Spn DPM-DC inh)
CCCCc1cc2c(c(NC(C)=O)n1)c(=O)oc1ccccc12	none
CCCCNc1nc2c(c(=O)n(C)c(=O)n2C)n1CCC	Spn PMK inh 26.0
O=C(NCC12CC3CC(CC(C3)C1)C2)c1cc2n(n1)C(C(F)(F)F)CC(c1ccco1)N2 (stereo not given)	none
C=CCn1c(C(C)NC(=O)CCC)nc2ccccc21 (stereo not given)	none
CCCN1CCN(C(c2cc3cc(OCC)ccc3[nH]c2=O)c2nnnn2C2CCCCC2)CC1 (stereo not given)	Fluor 339 460 4.3 (not shown: Spn DPM-DC inh)
COc1ccc(-c2c3c(=O)n(C)c(=O)n(C)c3cn2-c2ccccc2)cc1	Fluor 339 460 3.82 (not shown: Spn DPM-DC inh)
O=c1c(O)c(-c2cccs2)oc2ccccc12	Fluor 339 460 3.7 (not shown: Spn DPM-DC inh)
O=c1c2cc(N3CCOCC3)ccc2[nH]c(=S)n1CCCN1CCCCCC1	Fluor 339 460 2.9
COc1ccc2[nH]c(=O)c(C(c3nnnn3C3CCCCC3)N3CCN(C)CC3)cc2c1 (stereo not given)	Fluor 339 460 4.5 (not shown: Spn DPM-DC inh)
N#Cc1nc(-c2ccccc2)oc1N1CCCCC1	Fluor 339 460 3.7 (not shown: Spn DPM-DC inh)
CC1=C(C)SC(=C(C#N)c2nnc(N3CCOCC3)n2-c2ccccc2)S1	none
COc1ccc2oc(=O)cc(C)c2c1	Fluor 339 460 2.6
COc1ccc(-c2nc(C#N)c(N3CCCCCC3)o2)cc1OC	Fluor 339 460 3.9 (not shown: Spn DPM-DC inh)
Cc1ccc(OCc2nc(C#N)c(NCc3ccco3)o2)cc1	none
COc1cc(OC)cc(-c2nc(-c3cc4cc(C)ccc4nc3OC)no2)c1	Fluor 339 460 2.6
O=C(c1coc(=O)c(Br)c1)N1CCCc2ccccc21	Fluor 339 460 2.4 (not shown: Spn DPM-DC inh)
Cc1ccc(CCNC(=O)CN2C(=O)COc3ccccc32)cc1	none
CCOC(=O)c1ccc(CNC(=O)c2cc(C(C)(C)C)oc2C)o1	none
COc1ccccc1NC(=O)NCCN1C(=O)C2C3C=CC(C3)C2C1=O (stereo not given)	none
COC(=O)c1cc2occc2n1CC(=O)Nc1ccc(OC)c(OC)c1OC	Spn DPM-DC inh active
COc1ccccc1-c1c(C)oc2cc(OC(=O)c3ccco3)ccc2c1=O	Fluor 339 460 2.1
CCOC(=O)c1cc2c(=O)n3cccc(C)c3nc2n(CCOC)c1=NC(=O)c1ccncc1	Fluor 339 460 2
C=CCn1c(=N)c(C(=O)OC)cc2c(=O)n3cccc(C)c3nc21	Fluor 339 460 3.75 (not shown: Spn DPM-DC inh)
O=C(Cn1c(N2CCN(c3ccccc3)CC2)nc2ccccc21)c1ccccc1	none
CCCCSc1nnc2n(CCc3ccccc3)c(=O)c3c4c(sc3n12)COC(C)(C)C4	none
O=C(CCCN1CC=C(n2c(=O)[nH]c3ccccc32)CC1)c1ccc(F)cc1	none
CN1C(=O)c2ccccc2C(C(=O)O)C1c1cccc(F)c1 (stereo not given)	none
CC(C(=O)c1ccccc1)n1cnc2ccccc2c1=O (stereo not given)	none
CC(C)n1c2ccccc2c2nnc(SCC(=O)OCN3C(=O)c4ccccc4C3=O)nc21	none
O=C(c1cnn2c(C(F)(F)F)cc(-c3ccc4c(c3)OCO4)nc12)N1CCCCC1	none
Cc1cc2c(C)cc(=O)oc2c2c1NCCC2	Fluor 339 460 3.6 (not shown: Spn DPM-DC inh)
CCCOc1ccc(C(=O)N2CCCC2)cc1OC	none
CC1(C)OC(=O)C2(Cc3ccccc3N3CCCCC32)C(=O)O1 (stereo not given)	none
CCOc1ccc(-c2nnc(SCC(=O)N3CCN(c4ccccc4)CC3)o2)cc1	Spn PMK inh 26.0
CCOC(=O)c1ccccc1NC(=O)c1cccs1	none
Cc1cc(C)n2cc(CSc3nc4cc(Cl)ccc4o3)nc2n1	Fluor 339 460 2.1
Cc1cc(N)n2ncc(-c3cccc(Br)c3)c2n1	Fluor 339 460 2.2 (not shown: Spn DPM-DC inh)
Cc1nn(C(=O)CCCC(=O)n2nc(C)c(Cl)c2C)c(C)c1Cl	none
